The values that follow come from ChEMBL document CHEMBL4513216, “Probing the Open Global Health Chemical Diversity Library for Multistage-Active Starting Points for Next-Generation Antimalarials” (ACS Infect Dis, 2020).

Structures are written as SMILES. About 8,600 (12%) of roughly 69,000 compounds showed an effect of 50% or more. For the sample, strong results were picked, then their nearest neighbours and some compounds at random.

This assay relates to Plasmodium berghei. Nature of the assay: Screen against P. berghei liver stage (PbLuc), transformed with Luciferase, at 10uM. The assay is classed as functional, HepG2. Conditions: tested at 10 uM.
On to `c1cc(NCc2ccncc2)nc(C2CCCN2)c1` (configuration not stated), for which the INHIBITION is given as 14%.
In the case of `Cc1oc(C)c(C(=O)N2CCCN(c3nccs3)CC2)c1C` it was -21.7%; in that of `CN(Cc1ccco1)Cc1cncc2c1CCN(c1ncccn1)C2`, 37%; in that of `O=C(c1cc(Br)ccc1-n1cnnn1)N1CCCC1`, 28.6%.
Turning to `COCC(=O)N1CCC2(CCCN(Cc3cnn(C)c3)C2)C1` (configuration not stated), the INHIBITION is on record as 47.4%.
Then `CCN1CCC(CC(=O)N(C)CC(=O)c2ccc(O)cc2)CC1`, with 55%; and `CCN(Cc1ccc2c(c1)OCCO2)C(=O)NC(C)Cn1cccn1` (configuration not stated), with 45.7%; and `CN(C)c1cccc(C(=O)NCC2(O)CCOCC2)c1`, with 58.3%.
As for `CN1CCCC1CNC(=O)CCCOc1ccc(Br)cc1` (configuration not stated), the INHIBITION is -62.6%.
In the case of `CC[C@@H]1N(Cc2ccsc2)CCC[C@]12CCC(=O)N2C` it was 23.2%.
Then `Cc1cccc(NC(=O)[C@@H]2CCCN2Cc2cnc3ccccn23)n1`, with 45.7%; and `Cn1cc(C(=O)N2CCSc3ccccc32)ccc1=O`, with 33.8%.
Then `CN1CCCC1CNC(=O)CCCOc1ccc(Cl)cc1` (configuration not stated), with 24.665%; and `CC(CN1CCOCC1)NC(=O)NCc1ccoc1` (configuration not stated), with -7.36%; and `COCCN1CCc2nc(SCc3ccc(F)cc3)[nH]c(=O)c2C1`, with 56.3%.
For the molecule `CCS(=O)(=O)N1CCCn2nnc(Cn3cccc3)c2C1`, the INHIBITION was determined as 36.5%.
`OCC(CO)Nc1nc(C(F)F)nc2ccccc12`: the INHIBITION is 51.9%.
In the case of `CCN1CCOCC12CCN(c1ccc(C#N)cc1)CC2` it was 2.4%; in that of `OC1(Cn2ccnc2)CCN(C[C@]2(O)CCCN3CCCC[C@@H]32)CC1`, 28.8%; in that of `CCOc1ccccc1CNCC1CCN(CC(C)O)CC1` (configuration not stated), 28.7%.
Turning to `O=S(=O)(NCC1COCCO1)c1ccc(C2CCCCC2)cc1` (configuration not stated), the INHIBITION worked out at 74.5%.
With `Cn1cc(N2CC3(CCN(CC4CCC4)CC3)OCC2=O)cn1`, the INHIBITION came to 42.5%.
For `Cc1csc(C(=O)N2CCC3(CC(N(C)c4ccncn4)C3)C2)c1` (configuration not stated), the INHIBITION was -10.8%.
Consider `Cc1ncc(CNCC(=O)NC2CCCCC2)n1-c1ccccc1`, for which the INHIBITION is 65%.
With `c1ccc(C(NCc2nnc(-c3ccco3)o2)C2CCC2)cc1` (configuration not stated), the INHIBITION was 50.8%.
For the molecule `COCCN1C[C@@H]2CN(Cc3ccc(C)s3)CCC[C@]2(C(=O)O)C1`, the INHIBITION is on record as 24.9%.
Regarding `CNC(=O)CCc1cc(C)nc(C2CCN(C3CCCCC3)CC2)c1`, the INHIBITION was found to be 15.58%.
On to `Cc1ccc(-c2noc(C(C)NS(C)(=O)=O)n2)cc1` (configuration not stated), for which the INHIBITION was determined as 1.8%.
Then `Cc1nc(C)n(CC2CCCCN2CC(=O)NC(C2CC2)C2CC2)n1` (configuration not stated), with -24.2%; and `Cc1n[nH]c(C)c1-c1cnc(CC2CCN(C(C)C)CC2)cn1`, with 23.2%.
Then `Cc1oc(-c2ccsc2)nc1CC(=O)NCCCS(C)(=O)=O`, with 5.05%; and `O=S(=O)(CCNCc1cc(O)c2cc(F)ccc2n1)N1CCCC1`, with 58.2%; and `COCC1CN(Cc2sccc2C)Cc2nnn(CC3CC3)c21` (configuration not stated), with -42.9%.
In the case of `COc1ccc2cc(C(=O)N3CC[C@H](CO)[C@H](O)C3)n(C)c2c1` it was 27.6%; in that of `O=C(CCOc1ccccc1)N1CCC(Nc2cccnn2)CC1`, 50.4%; in that of `Cc1ccc(C(=O)N2CCCCC2c2[nH]ncc2S(C)(=O)=O)s1` (configuration not stated), 36.7%.
For the molecule `CC(C)NC(=O)N1CCOC2(CCCN(c3ncccc3F)C2)C1` (configuration not stated), the INHIBITION is reported as 2.58%.
For the molecule `c1ccc(-c2nnc(CNCCn3cccn3)o2)cc1`, the INHIBITION is 32.6%.
Take `CC1CN(C(=O)NCc2cnn(-c3ccc(F)cc3F)c2)CCO1` (configuration not stated): the INHIBITION is recorded as -2.55%.
Consider `CCc1cccc(C)c1NC(=O)c1ccccc1N(C)S(C)(=O)=O`, for which the INHIBITION was 25.8%.
In the case of `Cc1ccc(CN[C@@H]2COC[C@H]2Cc2cc(C)no2)cc1` it was -22.6%; in that of `COCCN1C(=O)CCC12CCCN(Cc1nccs1)CC2` (configuration not stated), 48.6%; in that of `NC(=O)NC(=O)CCN1CCCC1c1cccc2c1OCCO2` (configuration not stated), 27.7%.
On to `CCCn1ncc(-c2ccnc(N[C@@H]3C[C@H]4CC[C@@H]3C4)n2)c1C`, for which the INHIBITION stood at 49.9%.
`CC(C)c1nnc(CNC2CCCN(Cc3noc(C4CC4)n3)C2)o1` (configuration not stated): the INHIBITION is 19.5%.
With `CC(=O)Nc1nc(C2CCCN(C(=O)CN(C)C)C2)cs1` (configuration not stated), the INHIBITION is given as 8.72%.
As to `CC(=O)NCCOc1cccc(Br)c1`, the INHIBITION came out at 48.8%.
Then `Fc1cnc(N2CCc3nnc(COc4ccccn4)n3CC2)nc1`, with -58.7%.
For the molecule `O=C(NCc1ccncc1)C1=NOC2(CCCNC2)C1` (configuration not stated), the INHIBITION was found to be -6.21%.
Regarding `Cc1nc(COc2cccc(C#N)c2)no1`, the INHIBITION is 54.4%.
Then `O=C(Cc1cccnc1)N1CCC2(CC1)CCN(C1CCOCC1)C2`, with -3.19%; and `c1ccc(-c2nnn3c2COC(CNCC2CCOCC2)C3)cc1` (configuration not stated), with 44.9%.
